Our source for the growth values is PubChem BioAssay (NCI).

Test systems include T-47D breast; BT-549 breast; MDA-MB-435 melanoma; MCF7 breast; HCT-116 colon; HCC-2998 colon; KM12 colon; SW-620 colon.
Holding throughout (experiment): NCI-60 one-dose screen, 48 h (100 = growth as untreated, 0 = no growth, -100 = all killed)
Common to all, as to conditions: 10 µM unless noted

The structures appear in SMILES notation. About 83,000 compounds went through this panel and 20% of them were active in at least one assay; those are over-represented in the sample as a whole.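 Percent growth is the endpoint: 0 to 100 indicates growth inhibition (40 means 60% inhibition), 0 means no net growth, and negative values indicate cell death.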 A number with no mark means an inactive call. Active and inactive are the calls of the source. Rule for the calls: active = growth percent below 10; inactive = the rest.

Consider `Cc1cc(=O)n(Nc2ccccc2)c(O)c1C#N`, for which the growth was 92% in the test on T-47D breast; 107% with BT-549 breast; 108% in the test on MDA-MB-435 melanoma; 98.4% in the test with MCF7 breast; 101% in the test with HCT-116 colon; 112% with HCC-2998 colon. In the test with KM12 colon, the growth was 92.9%.

Turning to `O=[N+]([O-])c1c(Cl)ncnc1Cl`, the growth in the test on T-47D breast was 117%; in the test on BT-549 breast, 106%; in the test on SW-620 colon it was 95.3%; in the test on MCF7 breast it was 95.2%; in the test on HCT-116 colon, 115%; with HCC-2998 colon it was 121%. Further, in the test on KM12 colon, the growth is 102%.

For `Cc1cccnc1NC1OC(=O)c2ccccc21` (stereo unspecified), the growth in the test with T-47D breast was 94.2%; in the test on BT-549 breast, 97.6%; in the test on MDA-MB-435 melanoma it was 103%; in the test on MCF7 breast, 102%; in the test on HCT-116 colon it was 90.8%; with HCC-2998 colon, 106%. Further, the growth in the test on KM12 colon was 105%.

For `Nc1ccc(F)cc1F`, the growth in the test with T-47D breast was 101%; in the test with BT-549 breast it was 103%; with MDA-MB-435 melanoma it was 107%; in the test with MCF7 breast it was 96%; in the test with HCT-116 colon, 88.5%; in the test on HCC-2998 colon, 113%. Moreover, the growth in the test on KM12 colon is 108%.

For the compound `NC(CCl)=NCC12CC3CC(CC(C3)C1)C2`, the growth is 15.7% in the test with T-47D breast; 1.18% (active) in the test with BT-549 breast; -3.63% (active) in the test on MDA-MB-435 melanoma; -69.2% (active) in the test on HCT-116 colon; -17.9% (active) in the test on HCC-2998 colon; -31.6% (active) with KM12 colon.

Take `CC(=O)NCNC(C)=O`: the growth was 108% in the test with T-47D breast; 100% in the test with BT-549 breast; 107% with MDA-MB-435 melanoma; 104% with HCT-116 colon; 113% with HCC-2998 colon; 117% in the test with KM12 colon.

For the compound `Oc1cccc(CNC2CCCCC2)c1`, the growth in the test on T-47D breast is 113%; with BT-549 breast it was 112%; in the test on MDA-MB-435 melanoma, 105%; with MCF7 breast it was 91.3%; in the test with HCT-116 colon it was 103%; in the test on HCC-2998 colon, 102%. In addition, in the test on KM12 colon, the growth was 107%.

As to `Clc1ccc(-c2noc(/C=C\c3ccccc3)n2)cc1`, the growth was 89% in the test on T-47D breast; 102% in the test on BT-549 breast; 92.7% in the test with MDA-MB-435 melanoma; 74.4% in the test on MCF7 breast; 102% in the test on HCT-116 colon; 95.2% with HCC-2998 colon. In the test on KM12 colon, the growth was 100%.

`CC(C)NC(=O)OCc1c(COC(=O)NC(C)C)c(-c2ccc(Cl)cc2)n2c1CCC2`: the growth in the test on T-47D breast was 36.3%; in the test on BT-549 breast, 27%; in the test with SW-620 colon it was 46.6%; with MCF7 breast, 41.2%; in the test on HCT-116 colon it was 49.9%; with HCC-2998 colon it was 87%.

For `O=c1cc(C(F)(F)F)[nH]c(=S)[nH]1`, the growth was 97.7% in the test on T-47D breast; 122% with BT-549 breast; 106% in the test with MDA-MB-435 melanoma; 94.9% in the test with MCF7 breast; 112% in the test on HCT-116 colon; 117% in the test with HCC-2998 colon. Besides, the growth in the test with KM12 colon was 103%.

Consider `N#C/C(=C\c1ccc2c(c1)OCO2)c1ccccc1`, for which the growth in the test with T-47D breast was 61.4%; in the test on BT-549 breast, 65.2%; with MDA-MB-435 melanoma, -1.53% (active); in the test on MCF7 breast, 53%; in the test with HCT-116 colon it was 53.3%; in the test with HCC-2998 colon, 76.4%. In addition, in the test with KM12 colon, the growth was 42.8%.

Consider `COc1nc(Nc2cccc(C(F)(F)F)c2)nc(OC)n1`, for which the growth was 92.5% in the test on T-47D breast; 91% with BT-549 breast; 110% with SW-620 colon; 97.9% in the test with MCF7 breast; 97% in the test with HCT-116 colon; 108% in the test on HCC-2998 colon. The growth in the test on KM12 colon is 97.8%.

Take `Nc1cc2c(cc1Cl)C(=O)c1ccccc1C2=O`: the growth with T-47D breast is 35.7%; in the test with BT-549 breast it was 37.9%; with MDA-MB-435 melanoma, 90.1%; in the test with MCF7 breast, 65.9%; with HCT-116 colon, 1.71% (active); in the test on HCC-2998 colon, 69%. In addition, in the test with KM12 colon, the growth is 28.8%.

`COc1ccc2c(c1)Nc1ccccc1S2`: the growth was 95.7% in the test with T-47D breast; 89.1% with BT-549 breast; 112% in the test on MDA-MB-435 melanoma; 98.6% with MCF7 breast; 105% in the test with HCT-116 colon; 110% in the test with KM12 colon.

With `OCCNc1ccccc1`, the growth in the test on T-47D breast is 98.7%; in the test on BT-549 breast, 97.4%; in the test with SW-620 colon, 108%; with MCF7 breast, 97.1%; in the test on HCT-116 colon it was 89.9%; with HCC-2998 colon it was 105%. Also, the growth in the test with KM12 colon is 101%.

In the case of `Cc1ccc(C)c(CCO)c1`, the growth in the test with T-47D breast was 103%; in the test with BT-549 breast, 94.3%; in the test on MDA-MB-435 melanoma, 107%; with MCF7 breast, 112%; in the test on HCT-116 colon it was 107%; in the test on HCC-2998 colon, 103%. The growth with KM12 colon was 101%.

Consider `O=[N+]([O-])c1ccc2[nH]c(=S)n(/C=C(/c3ccc(Cl)cc3Cl)S(=O)(=O)Cc3ccc(Cl)cc3Cl)c2c1`, for which the growth in the test with T-47D breast is 90.2%; in the test with BT-549 breast it was 93.9%; in the test with MDA-MB-435 melanoma, 103%; in the test with MCF7 breast, 87.8%; in the test with HCT-116 colon, 82.8%; in the test with KM12 colon, 108%.

In the case of `CC(=O)N=c1ccc2nc3c(cc(N)c4ccccc43)oc-2c1`, the growth in the test with T-47D breast was -57.8% (active); with BT-549 breast, 10.4%; in the test on MDA-MB-435 melanoma, -82.3% (active); with MCF7 breast, -74.9% (active); in the test with HCT-116 colon, -45.2% (active); in the test with HCC-2998 colon it was -4.32% (active). Also, the growth with KM12 colon is -59.9% (active).

As for `O=c1[nH]c(=O)c2cc(Cl)cc(Cl)c2[nH]1`, the growth is 111% with T-47D breast, 91.4% in the test on BT-549 breast, 113% in the test on MDA-MB-435 melanoma and 98.3% in the test on HCT-116 colon.

Consider `CCOC(=O)C(C#N)=C1CCN(C)CC1`, for which the growth was 106% in the test with T-47D breast; 103% in the test on BT-549 breast; 109% with MDA-MB-435 melanoma; 103% in the test on HCT-116 colon; 97.7% in the test with KM12 colon.

Take `N#CC1(O)CCCCC1`: the growth with T-47D breast was 103%; in the test with BT-549 breast, 93.9%; with MDA-MB-435 melanoma it was 99.3%; with HCT-116 colon, 103%; in the test with HCC-2998 colon, 93.3%; in the test on KM12 colon it was 102%.
